Target: T1, Tyrosyl-tRNA synthetase, putative (Trypanosoma cruzi (strain CL Brener)) (UniProt Q4DSP6)
T1 sequence (whole entry): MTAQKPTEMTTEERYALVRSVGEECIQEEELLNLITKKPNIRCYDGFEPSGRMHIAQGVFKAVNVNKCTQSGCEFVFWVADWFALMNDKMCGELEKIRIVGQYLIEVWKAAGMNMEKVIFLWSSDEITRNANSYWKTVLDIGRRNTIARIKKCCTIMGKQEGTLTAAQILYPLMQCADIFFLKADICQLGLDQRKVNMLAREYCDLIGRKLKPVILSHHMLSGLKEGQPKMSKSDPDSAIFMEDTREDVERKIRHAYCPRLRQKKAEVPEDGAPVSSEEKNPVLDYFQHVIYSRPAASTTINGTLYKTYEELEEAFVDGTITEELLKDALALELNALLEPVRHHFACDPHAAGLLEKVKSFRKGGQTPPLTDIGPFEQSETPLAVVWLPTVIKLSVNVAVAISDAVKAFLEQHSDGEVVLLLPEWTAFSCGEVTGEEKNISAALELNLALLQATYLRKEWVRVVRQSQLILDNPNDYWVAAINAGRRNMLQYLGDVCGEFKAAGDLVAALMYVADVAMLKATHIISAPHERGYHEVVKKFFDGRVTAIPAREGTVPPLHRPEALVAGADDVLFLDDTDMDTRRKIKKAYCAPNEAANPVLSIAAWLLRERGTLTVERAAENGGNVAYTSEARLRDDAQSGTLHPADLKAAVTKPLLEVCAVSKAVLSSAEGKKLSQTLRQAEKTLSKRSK
Experiment: Trypanosoma cruzi tyrosyl tRNA synthetase (TcYRS) SOP
Type: functional
Design: scale not given: direction of the effect not stated beside the values
Conditions: 30 µM

Q: `CN(C)CC1(O)CCN(S(=O)(=O)c2ccc(F)cc2)C1` (stereo not given) was tested. Which Percent Effect did it give?
A: 9.09%

Q: With `CCc1noc(C(C)N2CCN(Cc3nc(C)c(C)o3)CC2)n1` (stereo not given) as the compound, how does the Percent Effect read?
A: -7.32%

Q: Which Percent Effect does the source give for `CS(=O)(=O)CCC(=O)NC1(c2cccc(Br)c2)CC1` here?
A: 12.2%

Q: How did the Percent Effect turn out when `Fc1cccc(CN2CCC(c3n[nH]c4ncccc34)CC2)c1F` was run?
A: 14.3%

Q: `CN(C)C(=O)CN1CCC2(CCN(Cc3nccs3)CC2)C1=O` was tested. Which Percent Effect did it give?
A: 5%

Q: How did the Percent Effect turn out when `CCc1nnc2n1CCN(C(=O)C(C)COCc1ccccc1)C2` (stereo not given) was run?
A: 16.1%

Q: With `Cc1ccc(N2CC3(COCCN(Cc4cccnc4)C3)OCC2=O)s1` (stereo not given) as the compound, how does the Percent Effect read?
A: -3.85%

Q: For `Cc1nc(C)n(CC2CN(Cc3cccnc3)CCO2)n1` (stereo not given), which Percent Effect is on record?
A: 23.5%

Q: For `COc1ccc(C2=CCN(C(=O)CN(C)CC(C)C#N)CC2)cc1` (stereo not given), which Percent Effect is on record?
A: 13.9%

Q: How did the Percent Effect turn out when `CC(NC(=O)Cn1cccn1)c1ccc2c(c1)OCCCO2` (stereo not given) was run?
A: 14.6%

Q: For `CCn1cnnc1CNC(=O)N1CCN(Cc2ccccc2)CC1`, which Percent Effect is on record?
A: 30.6%

Q: How did the Percent Effect turn out when `NC(=O)Nc1cccc(Oc2ccccn2)c1` was run?
A: 2.6%

Q: With `Cc1ccc(CN(Cc2ccccn2)C2CC(C)(C)NC(C)(C)C2)s1` as the compound, how does the Percent Effect read?
A: 3.9%

Q: Which Percent Effect does the source give for `CC(C)c1nccn1CCCNC(=O)c1ccc(-c2cncnc2)nc1` here?
A: 13.6%

Q: How did the Percent Effect turn out when `Cc1nc(CN2CCN(CC(=O)Nc3c(C)cccc3C)CC2)no1` was run?
A: 18.8%

Q: How did the Percent Effect turn out when `c1cnn(Cc2nnc(C3CCN(C4CCOCC4)CC3)n2C2CC2)c1` was run?
A: 16.1%

Q: `CCc1noc(CN2CCCC2c2noc(C3CC3)n2)n1` (stereo not given) was tested. Which Percent Effect did it give?
A: 18.5%

Q: Which Percent Effect does the source give for `Fc1ccc(OCCCN2CCOC(Cn3cncn3)C2)cc1` (stereo not given) here?
A: 2.53%

Q: For `CS(=O)(=O)NCCCN1CCCCC1c1cc2ccccc2[nH]1` (stereo not given), which Percent Effect is on record?
A: 16.5%

Q: For `CCC1=N[C@@]2(CC[C@@H]3CN(Cc4ccc(Cl)cc4)C[C@@H]32)C(=O)N1`, which Percent Effect is on record?
A: 2.56%

Q: `NC(=O)C1(c2cnccn2)CCCN1Cc1cc2ccccc2o1` (stereo not given) was tested. Which Percent Effect did it give?
A: 16.9%

Q: For `CS(=O)(=O)N1CCCCCC1C1CCN(c2ncccc2C#N)CC1` (stereo not given), which Percent Effect is on record?
A: 0%

Q: How did the Percent Effect turn out when `CC(C)CN1Cc2c(C(=O)N(C)C)ncn2-c2ccccc2S1(=O)=O` was run?
A: 15.4%

Q: Which Percent Effect does the source give for `CC(C)N1CCC(Cc2cncc(-c3ccccc3C(=O)O)n2)CC1` here?
A: 8.97%

Q: How did the Percent Effect turn out when `O=C(c1ccsc1)N1CC[C@H]2C[C@@H](c3nnc(C4CC4)o3)O[C@@H]2C1` was run?
A: 11.5%

Q: For `Cn1nnc2c1C(COCC1CC1)CN(C(=O)Cc1ccsc1)C2` (stereo not given), which Percent Effect is on record?
A: 14.1%

Q: How did the Percent Effect turn out when `Cc1noc(C)c1CN1CC[C@@H](OCC2CC2)[C@@H](Cc2ccccc2)C1` was run?
A: 14.1%

Q: How did the Percent Effect turn out when `Cc1ccc(CC2CCCN2CC(=O)NCc2ccccn2)cc1` (stereo not given) was run?
A: 13%

Q: Which Percent Effect does the source give for `CCCC1CCCN(Cc2csc(-c3cnn(C)c3)n2)CC1` (stereo not given) here?
A: 19.5%

Q: Which Percent Effect does the source give for `COc1c(CNCC(O)c2cccc(F)c2)c(C(C)C)nn1C` (stereo not given) here?
A: 14.1%

Q: With `CC(NC(=O)NCCCO)c1ccc2c(c1)OCCO2` (stereo not given) as the compound, how does the Percent Effect read?
A: 28.1%

Q: For `Cc1c(C2CCCN(C(=O)C3CC3)C2)n2c(nc1=O)CCC2` (stereo not given), which Percent Effect is on record?
A: 11.7%

Q: How did the Percent Effect turn out when `CCn1cc(CN2CCCn3nc(CCC(=O)NCCO)cc3C2)cn1` was run?
A: 8.64%

Q: With `Fc1ccc2[nH]c(C3CCCN3CCc3ccccn3)nc2c1` (stereo not given) as the compound, how does the Percent Effect read?
A: 23.5%

Q: Which Percent Effect does the source give for `O=C(CCc1cscn1)N1CCCC1c1noc(C2CC2)n1` (stereo not given) here?
A: 16.1%

Q: Which Percent Effect does the source give for `CCn1c(CN2CCCN(C(=O)OC)CC2)nc2c(F)cccc21` here?
A: 12.2%

Q: For `Cc1nc(C)n(CC2CN(Cc3cccc(C(N)=O)c3)CCO2)n1` (stereo not given), which Percent Effect is on record?
A: 6.1%

Q: How did the Percent Effect turn out when `O=C(C1CC(=O)N(C2CCCC2)C1)N1CCN(CCn2cccc2)CC1` (stereo not given) was run?
A: 13.6%

Q: For `CCN(Cc1nc2c(cnn2C)c(=O)[nH]1)c1ccc(OC)c(OC)c1`, which Percent Effect is on record?
A: 20.2%

Q: How did the Percent Effect turn out when `NC(=O)C1CCN(Cc2cccc(NC(=O)c3ccsc3)c2)CC1` was run?
A: 13.6%

Reference: ChEMBL document CHEMBL3988442, “University of Dundee, Small-Polar-MMV Screening Library” (2021)
